Compounds with a hit are over-represented: about 0.87% of the library has one in this group of screens.
EPAC1 agonist: qHTS for Agonist of cAMP-regulated guanine nucleotide exchange factor 3 (EPAC1): primary screen. Rap guanine nucleotide exchange factor 3 (Homo sapiens), O95398. EPAC1 agonist qHTS, biochemical assay; response scale: 100% = response to 6.5 mM cAMP. Potency, µM (highest dose often 154 µM), for the others: top-dose activation, actives largely listed as activators. 360,000 tested, 0.073% active; also: potency is read from the fitted curve at half-maximal effect; nearly all actives have a fitted effect of over 60% in size
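Nucleotide exchange by EPAC1 (100 nM) on Rap1B–BODIPY-GDP (250 nM) in the presence of 50 uM GDP is tracked fluorescently at 480/540 nm over 30 min. Signals are normalized to a 6.5 mM cAMP control.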
EPAC2 ag: qHTS for Agonist of cAMP-regulated guanine nucleotide exchange factor 4 (EPAC2): primary screen; Rap guanine nucleotide exchange factor 4 (Homo sapiens), Q8WZA2; EPAC2 activation, biochemical qHTS; response scale: 100% = 6.5 mM cAMP response; Potency, µM (titrated, usually from 154 µM), for inactives: top-dose activation, hits mostly activators; 360,000 tested, 0.079% active; also: potency is read from the fitted curve at half-maximal effect; nearly all actives have a fitted effect of over 50% in size
Target sequence (Q8WZA2 whole entry, looked up): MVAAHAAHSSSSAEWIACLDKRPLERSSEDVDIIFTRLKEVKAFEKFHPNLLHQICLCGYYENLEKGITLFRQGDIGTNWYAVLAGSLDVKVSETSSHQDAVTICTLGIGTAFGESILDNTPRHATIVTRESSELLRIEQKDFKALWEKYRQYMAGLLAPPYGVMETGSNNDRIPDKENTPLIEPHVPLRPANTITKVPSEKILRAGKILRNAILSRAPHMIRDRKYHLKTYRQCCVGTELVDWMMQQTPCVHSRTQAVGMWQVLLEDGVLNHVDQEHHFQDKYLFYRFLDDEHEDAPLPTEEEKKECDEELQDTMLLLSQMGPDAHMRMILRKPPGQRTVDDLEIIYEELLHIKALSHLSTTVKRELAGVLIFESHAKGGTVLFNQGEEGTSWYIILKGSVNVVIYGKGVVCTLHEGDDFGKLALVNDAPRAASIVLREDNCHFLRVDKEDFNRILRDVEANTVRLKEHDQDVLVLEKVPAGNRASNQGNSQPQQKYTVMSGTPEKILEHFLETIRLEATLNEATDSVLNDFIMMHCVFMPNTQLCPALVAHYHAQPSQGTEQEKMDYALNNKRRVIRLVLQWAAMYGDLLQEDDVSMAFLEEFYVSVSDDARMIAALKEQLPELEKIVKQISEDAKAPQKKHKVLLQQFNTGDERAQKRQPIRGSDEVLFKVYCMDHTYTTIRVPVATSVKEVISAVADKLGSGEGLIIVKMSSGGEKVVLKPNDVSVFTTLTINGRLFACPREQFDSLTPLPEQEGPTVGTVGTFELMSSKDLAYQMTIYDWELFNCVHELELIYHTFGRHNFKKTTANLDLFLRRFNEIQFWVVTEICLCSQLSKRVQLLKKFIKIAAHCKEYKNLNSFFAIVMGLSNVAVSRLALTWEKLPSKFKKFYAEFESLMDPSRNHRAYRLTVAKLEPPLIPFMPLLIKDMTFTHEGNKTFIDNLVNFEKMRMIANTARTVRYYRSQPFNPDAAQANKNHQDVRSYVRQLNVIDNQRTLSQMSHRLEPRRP
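EPAC2 (100 nM) mixed with Rap1B loaded with BODIPY-GDP (250 nM) plus 50 uM unlabeled GDP; compounds pinned in, 5 min RT, then read every 5 min for 30 min (ex 480, em 540 nm). Normalized to cAMP control.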
EPAC1 antag: qHTS for Antagonist of cAMP-regulated guanine nucleotide exchange factor 3 (EPAC1): primary screen; EPAC1 GEF assay, Rap1b-BODIPY-GDP exchange fluorescence; Potency, µM (highest dose often 115 µM), for the others: top-dose activity change, negative = inhibition, actives largely listed as inhibitors; Rap guanine nucleotide exchange factor 3 (Homo sapiens), O95398; 360,000 tested, 0.14% active; AID 720709, 2013;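 also: potency is read from the fitted curve at half-maximal effect; plate controls were vehicle for no effect and positive control for full effect; nearly all actives have a fitted effect of over 50% in size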
USP1 inh: Inhibitors of USP1/UAF1: Primary Screen; Potency, µM (highest dose often 57.1 µM), without a hit: at the top dose activity change, negative = inhibition, hits mostly inhibitors; recombinant USP1/UAF1, Ub-Rhodamine cleavage fluorescence; AID 743255, 2014; Ubiquitin carboxyl-terminal hydrolase 1 (Homo sapiens), O94782; 390,000 tested, 0.23% active; also: potency is read from the fitted curve at half-maximal effect; % is scaled to controls: 0 for no effect and ±100 for the full control effect; nearly all actives have a fitted effect of over 60% in size
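Step one: compound is pinned into 1nM USP1/UAF1 in HEPES pH 7.8 buffer with TCEP. Step two: 15 min room-temperature incubation. Step three: Ub-Rho (150nM final) starts cleavage, tracked by fluorescence over six one-minute reads.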
Coupling enz: qHTS Assay for Inhibitors of Fructose-1,6-bisphosphate Aldolase from Giardia Lamblia: Coupling assay counterscreen; coupling enzyme system counterscreen, AmpLite Red fluorescence; activity change, negative = inhibition, % at 58.2 µM, hits read low; 290,000 tested, 0.67% active; AID 2472, 2010; in the data active = activity change below about -30%; also: % is scaled to controls: 0 for no effect and ±100 for the full control effect
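Coupling enzymes only (glyceraldehyde-3-phosphate) + compound, at 57.5 uM final, 10 min RT; add substrate/coupling/AmpLite Red mix, 20 min RT; fluorescence ex 525/em 598 nm. Actives flag coupling-system interference.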
EPAC2 antag: qHTS for Antagonist of cAMP-regulated guanine nucleotide exchange factor 2 (EPAC2): primary screen; Rap guanine nucleotide exchange factor 4 (Homo sapiens), Q8WZA2; EPAC2 GEF exchange of Rap1B-BODIPY-GDP, fluorescence; Potency, µM (series often up to 114 µM), without a hit: top-dose activity, negative = inhibition, usual class: inhibitors; 360,000 tested, 0.18% active; AID 720708, 2013; also: potency is read from the fitted curve at half-maximal effect; % is scaled to controls: 0 for no effect and ±100 for the full control effect; nearly all actives have a fitted effect of over 45% in size
The depositor's hits bear a star; ? = inconclusive; · = not tested or not shown; ! = not active in a repeat; [ ] = dose if it differs, or a comment. Unless noted, calls follow the shape of the dose curve; as a rule, active = well fitted curve in the direction sought with a large enough effect; inconclusive = small, poorly fitted or top-dose-only effect, or another doubt; inactive = no such curve, though single readings can be large; an effect the other way counts as inactive or inconclusive.

SMILES	EPAC1 agonist	EPAC2 ag	EPAC1 antag	USP1 inh	Coupling enz	EPAC2 antag
CC(=O)c1cccc(Nc2nc(-c3ccccc3)nc3ccccc23)c1	-4.9%	1.0%	-5.7%	-13.0%	1.0	1.9%
Fc1ccc(NC(=S)Nc2cccc3ccccc23)cc1	8.2%	4.5%	-21.8%	-24.0%	-4.6	-0.7%
Cc1ccc(C)c(S(=O)(=O)C(C#N)c2nc3ccccc3nc2N2CCCC2)c1 (stereo not given)	6.0%	4.2%	2.0%	-7.6%	-35.7*	-0.4%
Nc1cc(=O)[nH]c(SCC(=O)NC2CCCc3ccccc32)n1 (stereo not given)	0.2%	3.4%	10.5%	-10.2%	2.1	-1.3%
S=C(Nc1cccnc1)Nc1cccc2cnccc12	-3.4%	1.6%	13.5%	?	-37.3*	31.1%
CCOc1ccc(S(=O)(=O)Nc2nc3ccccc3nc2-n2ccc(=NC(=O)c3cccs3)cc2)cc1	?	100µM*	-14.4%	-0.4%	-0.6	40.8%
O=C(CSc1nc(-c2ccccc2)nc2c1CCCC2)N1CCOCC1	3.2%	-13.8%	0.0%	-22.1%	-0.8	0.9%[57.1 µM]
O=c1oc2c(O)c(O)cc3c(=O)oc4c(O)c(O)cc1c4c23	-3.9%	13.7%	?	?	-78.5*!	32.0%
Cc1ccc(C)c(S(=O)(=O)C(C#N)c2nc3ccccc3nc2N2CCOCC2)c1 (stereo not given)	18.1%	-3.1%	-1.9%	-5.2%	0.1	2.1%[57.1 µM]
Cn1c(=O)cc(Nc2ccccc2)[nH]c1=O	10.4%	-0.1%	-4.2%	-16.1%	-4.9	0.8%
COc1cccc(NC2=C(NCCO)C(=O)c3ccccc3C2=O)c1	3.4%	2.5%	-7.4%	?	-30.1*	-15.9%
COc1ccc(C(CC(=O)N2CCOCC2)c2c(OC)cc(OC)c3c(-c4ccccc4)cc(=O)oc23)cc1 (stereo not given)	-9.0%	6.2%	4.8%	-16.9%	3.7	50.1µM*
N#C/C(=C/C1=C(N2CCOCC2)C(=C/c2cccc([N+](=O)[O-])c2)/CC1)C(=O)Nc1ccccc1F	-1.9%	-6.6%	0.6%	-8.7%	·	79.4µM*
O=C(NCc1ccc2c(c1)OCO2)C(c1ccco1)N(C(=O)c1csnn1)c1ccccc1 (stereo not given)	0.0%	9.1%	-4.9%	-12.5%	-4.4	1.5%
COc1ccccc1NC(=O)N1CCCC1C(=O)Nc1nnc(C(C)C)s1 (stereo not given)	6.0%	6.1%	0.7%	-8.7%	1.8	-2.2%
Fc1ccc(NC(=S)Nc2cccc3cnccc23)cc1	10.5%	-0.3%	-5.5%	-20.8%	-50.6*	0.0%
COC(=O)c1ccc(/C=C(\C#N)c2nc3ccccc3s2)cc1	-4.0%	10.0%	5.1%	-7.3%	3.9	5.6%
COc1ccc(OC)c(/C=N/NC(=O)CNC(=O)c2cccc3ccccc23)c1	10.2%	3.7%	-13.4%	-24.4%	-33.9*	-1.4%
CC1=CC2=NC(=O)/C(=C/c3coc4ccc(Cl)cc4c3=O)C(=N)N2O1	?	?	15.5%	28.2µM*	-2.6	46.2%
O=[N+]([O-])c1ccc2c(c1N1CCCCC1)=NC1(CCCCC1)[N+]=2[O-]	-4.7%	15.4%	-14.7%	-7.4%	-26.3	-7.7%
CCN(CC)C(=O)C1=C(C)N(CCCOC)C(=O)C(CC(=O)NCC2CCCCC2)C1 (stereo not given)	-0.5%	1.3%	11.1%	-16.0%	·	3.9%
O=C1[C@H]2[C@H]3[C@H](O)[C@H](O)C/C(=N\OC[C@@H](O)COCc4ccco4)[C@@H]3CC[C@H]2C(=O)N1c1ccc(F)cc1F	·	·	·	·	-1.7	·
Cc1nc2cc3nc(C(F)(F)F)[nH]c3cc2[nH]1	6.2%	7.2%	9.9%	-26.0%	-35.9*	3.2%
Cc1cccc(NC2=C(NCCO)C(=O)c3ccccc3C2=O)c1	6.5%	12.3%	24.5%	31.6µM*	-35.4*	-5.2%
COc1cc([N+](=O)[O-])c2ncsc2c1	-5.0%	11.9%	-12.1%	-14.9%	-2.9	12.7%
SMILES	EPAC1 agonist	EPAC2 ag	EPAC1 antag	USP1 inh	Coupling enz	EPAC2 antag
O=S(=O)(N=C1C=CC(=NS(=O)(=O)c2ccccc2)c2ccccc21)c1ccccc1	10.1%	6.2%	-5.8%	28.2µM*	·	-0.9%
COC(=O)c1cc(Br)c(=O)n(CCc2ccc(F)cc2)c1	17.2%	0.3%	2.7%	-10.4%	-0.8	28.2µM*
CCOC(=O)CC1C(=O)NCCN1c1nc2ccc(C)cn2c(=O)c1/C=C1\SC(=S)N(CC(C)C)C1=O (stereo not given)	9.4%	?	30.2%	12.6µM*	-5.2	-0.2%
Cn1c(SCC(=O)Nc2cccc(C(=O)O)c2)nnc1-c1cc2cc(Br)ccc2o1	63.1µM*	3.4%	35.5µM*	-0.8%	4.0	-8.2%
O=c1oc2ccccc2c2oc3cc(O)c(O)cc3c12	3.8%	5.5%	?	-8.9%	3.9	-10.5%
Cn1c(=O)c(NC2CCCCC2)c2c3c(cccc31)C(=O)c1ccccc1-2	8.2%	8.7%	43.3%	-7.5%	1.6	43.0%
COc1ccc(OC)c(-c2csc(NC(=O)COC(=O)c3ccc(NC(=O)CC#N)cc3)n2)c1	9.8%	1.1%	79.4µM*	-10.5%	·	0.5%
CCc1ccc(S(=O)(=O)ON2C(=O)c3ccccc3C2=O)cc1	0.1%	-5.9%	11.0%	-2.5%	4.4	4.1%
Cc1c(C(=O)N/N=C/c2ccc(-c3ccccc3[N+](=O)[O-])o2)sc(N)c1C#N	-10.4%	-0.6%	-9.2%	-23.4%	-33.4*	19.4%
O=C1c2cccc(O)c2C(=O)c2c(O)cccc21	·	·	·	·	0.4	·
COc1ccc(C(=O)N(Cc2sccc2C)C2CCS(=O)(=O)C2)cc1 (stereo not given)	-0.7%	-4.1%	-2.4%	-24.5%	·	10.6%
O=C(Nc1ccc(S(=O)(=O)Nc2ccccn2)cc1)c1ccc(Cl)cc1Cl	2.3%	2.5%	6.5%	-17.3%	0.5	1.9%
CCNC(=S)Nc1ccc(N2CCCCC2)cc1	7.3%	3.7%	7.5%	-9.0%	-1.3	4.4%
